The text below walks through data of PubChem BioAssay (NCATS).

The subject of one assay is CRL-7250. Nature of the assay: Cytotoxic Profiling of Annotated Libraries Using Quantitative High-Throughput Screening (AID 1296008). Also: potency is read from the fitted curve at half-maximal effect. As to max response: % is scaled to controls: 0 for no effect and ±100 for the full control effect. To be noted: Five cell lines viability, CellTiter-Glo ATP luminescence, 48-72 h; max response: hits give low values. An outline of the steps: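 Cells exposed to compounds for 48 or 72 hr at 37 degrees Celsius. Viability read as ATP-coupled luminescence with CellTiter-Glo after 10 min at room temperature.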
For orientation: Cellular ATP, detected with luciferase, serves as a proxy for viable cell number.

For the next assay, the system named is PAD. As to the kind of experiment: qHTS profiling for inhibitors of Plasmodium falciparum proliferation (AID 504749).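 Also: 0% = DMSO vehicle and full inhibition = artemisinin control.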 To be noted: P. falciparum in erythrocytes, SYBR Green DNA, 72 h; series mostly up to 28.7 µM. An outline of the steps: (§1)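 SYBR Green fluorescence (ex 485 nm, em 535 nm) reports parasite DNA after 72 h compound exposure of infected red cells at 0.3% parasitemia, 2.5% hematocrit; signal normalized to 0.29 uM artemisinin and vehicle wells.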

The subject of another assay is PC15. Described as above. As to conditions: P. falciparum in erythrocytes, SYBR Green DNA, 72 h; series mostly up to 28.7 µM. An outline of the steps: as §1
In a further assay the test system is PC26. The assay is described as above. As to conditions: P. falciparum in erythrocytes, SYBR Green DNA, 72 h; series mostly up to 28.7 µM. The essentials:
as §1

The next assay concerns PC49. The assay is described as above. To be noted: P. falciparum in erythrocytes, SYBR Green DNA, 72 h; series mostly up to 28.7 µM. An outline of the steps:
as §1

For the next assay, the system named is SC27B. The assay is described as above. To be noted: P. falciparum in erythrocytes, SYBR Green DNA, 72 h; series mostly up to 28.7 µM. An outline of the steps: as §1
In the next assay the test system is TAB109. Described as above. To be noted: P. falciparum in erythrocytes, SYBR Green DNA, 72 h; series mostly up to 28.7 µM. The essentials:
as §1

Another assay has as its system TAB113. Described as above. As to conditions: P. falciparum in erythrocytes, SYBR Green DNA, 72 h; series mostly up to 28.7 µM. An outline of the steps:
as §1

The next assay deals with TAB165. Described as above. As to conditions: P. falciparum in erythrocytes, SYBR Green DNA, 72 h; series mostly up to 28.7 µM. The essentials: as §1
A further assay deals with W2. The assay is described as above. To be noted: P. falciparum in erythrocytes, SYBR Green DNA, 72 h; series mostly up to 28.7 µM. An outline of the steps: as §1

Structures are written as SMILES. Several values for one entry are separate records, joined by “and”; a condition that tells them apart may be missing. Identical values can stand only once. Records with an inconclusive call do not appear. Where a structure was tested more than once in an assay, its records may differ in their call. Unmarked numbers belong to inactive results. Activity calls are given as the source filed them. Calls follow the shape of the dose curve; as a rule, active = well fitted inhibition curve with a large enough effect; inconclusive = small, poorly fitted or top-dose-only effect; inactive = flat fitted curve, though single readings scatter.
Also: nearly all actives have a fitted effect of over 60% in size.

On to `C[C@@H]1CN(Cc2ccc(F)cc2)[C@@H](C)CN1C(=O)c1cc2c(C(=O)C(=O)N(C)C)cn(C)c2cc1Cl`, for which, in the assay on CRL-7250, the max response is 4.08% and the compound was classed as inactive.
On to `CN(C)C(=O)c1ccc(S(=O)(=O)c2ccc(NC(=O)[C@@](C)(O)C(F)(F)F)c(Cl)c2)cc1`, for which the Potency in the assay with CRL-7250 is 5.26 µM (active) and 5.8 µM (active).
For the compound `O=C1CCCC2=C1C(c1[nH]ncc1Cl)N=C(Nc1nc3ccccc3o1)N2` (stereo not drawn), in the assay on CRL-7250, the max response is 2.7% and the outcome was inactive.
Regarding `CC(C[N+](C)(C)C)OC(N)=O` (stereo not drawn), the Potency entry in the assay with PAD, in the assay with PC15, in the assay on PC26, in the assay on PC49, in the assay with SC27B and in the assay with TAB109 was “inactive” throughout. The Potency entry in the assay with TAB113, with TAB165 and with W2 was “inactive” throughout. Also, the max response with CRL-7250 is 0.597%. The compound was called inactive in the assay on CRL-7250.
Consider `O=C(O)CCc1ccc(NCc2cccc(Oc3ccccc3)c2)cc1`, for which the max response in the assay on CRL-7250 is 4.81%.
On to `COc1cc(F)c(F)c(Nc2ccc(I)cc2F)c1NS(=O)(=O)C1(C[C@H](O)CO)CC1`, for which, in the assay on CRL-7250, the Potency is 5.8 µM (active) and the max response is -24.3%.
Turning to `CC(C=CC1=C(C)CCCC1(C)C)=CC=CC(C)=CC(=O)O`, in the assay with CRL-7250, the max response is -11.2%.
`Cc1[nH]c(=O)c(C#N)cc1-c1ccncc1`: the Potency result with PAD, with PC15, in the assay with PC26, in the assay with PC49, in the assay with SC27B and in the assay with TAB109 was “inactive” in each case. Besides, the Potency entry in the assay with TAB113, in the assay with TAB165 and in the assay with W2 was “inactive” each time. Also, in the assay with CRL-7250, the max response was 1.86% and -12.7%. In the assay on CRL-7250, the compound was classed as inactive.
Consider `S=C(NCc1ccc2c(c1)OCO2)N1CCN(c2ncnc3c2oc2ccccc23)CC1`, for which, in the assay with CRL-7250, the Potency is 1.46 µM (active) and the max response was -64.3%.
As for `CC(C)OC(=O)C1=CN(C(=O)c2ccc(F)c(F)c2)CC(C)(C)c2c1[nH]c1ccccc21`, in the assay on CRL-7250, the max response was 1.22% and the outcome was inactive.
Regarding `CCOc1cc(C=C2C(=O)N(c3ccccc3)N=C2C)cc(Cl)c1OCC(=O)OC`, the max response in the assay with CRL-7250 is 3.6%.
Consider `COc1ccccc1-c1cccc(-c2c(O)c3cc(C#N)c(Cl)cc3[nH]c2=O)c1`, for which the Potency in the assay with CRL-7250 was 8.55 µM (active).
Consider `Cc1ccnc(NS(=O)(=O)c2ccc(NC(=O)Nc3ccc(S(=O)(=O)Nc4nccc(C)n4)cc3)cc2)n1`, for which, in the assay on CRL-7250, the Potency was 0.372 µM (active) and the max response was -2.52%.
For `CC(C)(N)C(=O)N[C@H](COCc1ccccc1)C(=O)N1CCC2(CC1)CN(S(C)(=O)=O)c1ccccc12`, the max response in the assay with CRL-7250 was -61%.
Regarding `COc1ccc([C@@H]2CC(=O)c3c(O)cc(O[C@@H]4O[C@H](CO[C@@H]5O[C@@H](C)[C@H](O)[C@@H](O)[C@@H]5O)[C@@H](O)[C@H](O)[C@@H]4O)cc3O2)cc1O`, in the assay with CRL-7250, the max response was -5.3% and the outcome was inactive.
With `O=NN(CCCl)C(=O)NCCCl`, the Potency entry in the assay with PAD, with PC15, in the assay on PC26, in the assay with PC49, in the assay with SC27B and with TAB109 was “inactive” in each case. In addition, the Potency entry with TAB113 and with TAB165 was “inactive” throughout. The max response in the assay with CRL-7250 is -1.64%. The result with CRL-7250 was inactive.
In the case of `Cc1[nH]c(=O)c(C#N)cc1-c1ccc2nccn2c1`, the Potency result in the assay on PAD, with PC15, in the assay with PC26, with PC49, in the assay on SC27B and in the assay with TAB109 was “inactive” each time. The Potency entry in the assay on TAB113, in the assay with TAB165 and in the assay with W2 was “inactive” each time. Further, in the assay with CRL-7250, the max response is 0.18%. Besides, the call in the assay with CRL-7250 was inactive.
`O=C(C1CC1)N1CC[C@@H](Cn2c(-c3ccc(-c4ccc5occc5c4)cc3)nc3cnccc32)C1`: the call in the assay on CRL-7250 was inactive.
Turning to `CCN(CC)CCCC(C)Nc1ccnc2cc(Cl)ccc12` (stereo not drawn), in the assay on CRL-7250, the max response is 3.49% and the compound was called inactive.
Regarding `CCCCNc1cc(C(=O)O)cc(S(N)(=O)=O)c1Oc1ccccc1`, the Potency result with PAD, with PC15, with PC26, in the assay with PC49, in the assay on SC27B and in the assay with TAB109 was “inactive” in each case. In addition, the Potency result with TAB113, in the assay on TAB165 and in the assay with W2 was “inactive” throughout. Also, the max response with CRL-7250 is 0.377%. The outcome in the assay with CRL-7250 was inactive.
Take `CN(C)c1ccc(C2Nc3ccc4ccccc4c3C3=C2C(=O)CC(C)(C)C3)cc1Br` (stereo not drawn): the max response with CRL-7250 is -23.7% and -20.8%.
As to `CC(C)NCC(O)COc1ccc(COCCOC(C)C)cc1` (stereo not drawn), the Potency result with PAD, in the assay on PC15, in the assay with PC26, in the assay on PC49, in the assay on SC27B and in the assay with TAB113 was “inactive” each time. Further, the Potency entry in the assay on TAB165 and with W2 was “inactive” throughout. Also, in the assay on CRL-7250, the max response was -5.09%. Besides, the result in the assay on CRL-7250 was inactive.
For the compound `CC[C@@H](C)[C@H](NC(=O)[C@H](CC1CCCCC1)NC(=O)c1ccno1)C(=O)N1CCC2(CCc3ccccc32)CC1`, the max response with CRL-7250 is -8.58% and -11.9%.
With `COc1ccc(C2=N[C@H](c3ccc(Cl)cc3)[C@H](c3ccc(Cl)cc3)N2C(=O)N2CCNC(=O)C2)c(OC(C)C)c1`, in the assay with CRL-7250, the Potency is 3.32 µM (active).
As for `O=c1n(CCCN2CCN(c3cccc(Cl)c3)CC2)nc2ccccn12`, the Potency result in the assay with PAD, with PC15, in the assay on PC26, in the assay with PC49, in the assay with SC27B and in the assay with TAB109 was “inactive” throughout. Besides, the Potency entry with TAB113, with TAB165 and in the assay with W2 was “inactive” throughout. The max response in the assay on CRL-7250 is -10.4%. Moreover, the compound was called inactive in the assay with CRL-7250.
On to `Cc1cc2c(F)c(Oc3ncnn4cc(OC[C@@H](C)O)c(C)c34)ccc2[nH]1`, for which, in the assay with CRL-7250, the max response was -47.3%.
With `C[C@]1(c2nc3c(C(N)=O)cccc3[nH]2)CCCN1`, the max response in the assay on CRL-7250 was -16.5%.
The same measure, in the same setting: the same measure for `Cn1cc(-c2ccc3nnc(C(F)(F)c4ccc5ncccc5c4)n3n2)cn1`: -14.4%.
Consider `OC(CCN1CCCCC1)(c1ccccc1)C1CC2C=CC1C2` (stereo not drawn), for which the compound was called inactive in the assay on CRL-7250.
As to `Cc1cn[nH]c1`, the Potency entry in the assay on PAD, in the assay with PC15, in the assay with PC26, in the assay on PC49, in the assay with SC27B and in the assay with TAB109 was “inactive” in each case. Further, the Potency entry with TAB113, with TAB165 and in the assay with W2 was “inactive” each time. Moreover, in the assay on CRL-7250, the Potency was 5.26 µM (active). Moreover, in the assay with CRL-7250, the max response was -13.4%.
With `CCC(C)n1ncn(-c2ccc(N3CCN(c4ccc(OC[C@H]5CO[C@](Cn6cncn6)(c6ccc(Cl)cc6Cl)O5)cc4)CC3)cc2)c1=O` (stereo partly drawn), the max response with CRL-7250 is -2.71%.
Consider `OCCn1cc(-c2cnc3nnn(Cc4ccc5ncccc5c4)c3n2)cn1`, for which, in the assay on CRL-7250, the max response is -20.1%.
In the case of `O=C(Nc1nc2ccccc2n1CCN1CCOCC1)c1cccc([N+](=O)[O-])c1`, in the assay with CRL-7250, the compound was called inactive.
For `COc1cc(Oc2ccnc3cc(OC)c(OC)cc23)ccc1NC(=O)NC(C)c1nccs1` (stereo not drawn), in the assay with CRL-7250, the max response was -3.15% and -18.6%.
On the same count and under the same terms, the same measure for `Nc1ncnc2nc(-c3ccc(N4CCOCC4)nc3)cc(-c3cccc(Br)c3)c12`: 0.286%; for `CCC(=O)N[C@H]1CC[C@H](C(=O)N(C)c2ccc(-c3nc4ccccc4o3)cc2)C1`: -6.63%.
For the compound `O=C1CCC(N2C(=O)c3ccccc3C2=O)C(=O)N1` (stereo not drawn), the Potency entry with PAD, with PC15, in the assay on PC26, in the assay with PC49, with SC27B and in the assay with TAB109 was “inactive” in each case. Further, the Potency result in the assay on TAB113, in the assay on TAB165 and in the assay on W2 was “inactive” in each case. Also, in the assay with CRL-7250, the max response is 1.53%. In the assay on CRL-7250, the result was inactive.
For `NCCCC(N)(C(=O)O)C(F)F` (stereo not drawn), the Potency entry with PAD, in the assay on PC15, with PC26, in the assay with PC49, in the assay with SC27B and in the assay on TAB109 was “inactive” throughout. Further, the Potency result with TAB113, in the assay on TAB165 and in the assay on W2 was “inactive” in each case. Besides, the max response in the assay on CRL-7250 is -1.33% and -4.78%.
